The source of these data is article PMC6212833.

SMILES strings stand for the structures. Screen size: about 2,000 compounds; about 15 (0.8%) showed an effect of 50% or more. This excerpt belongs to a sample that is enriched for strong results. *1 amine or outer side, *2 acyl side, *3 side chain or, on linkers, in order; H or OH if unused. Where a SMILES comes first, the peptide text is derived from it. Bridges are numbered along the chain shown (N, C = ends). X1 = O=C(CCC[*:2])[*:1]

The test system of this assay is Balamuthia mandrillaris (ATCC PRA-291) trophozoites, axenic culture. In words: primary screen, percent inhibition; higher = more effect of the substance.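 Also: 0% = vehicle wells and 100% = lysate wells.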 The conditions noted are these: 20 µM. The method, then:
Screening of a clinically approved library of compounds, compiled by the Small Molecule Discovery Center (SMDC) at the UCSF, was completed at 20 µM in 0.2% DMSO. All 2,177 drugs in the library were stored as 10 mM stocks dissolved in 100% DMSO (Sigma-Aldrich) at −20°C. B. mandrillaris amoebae were resuspended in axenic medium and distributed into opaque 384-well plates (Corning) at a density of 3,000 amoebae per well using a BioMek NX liquid handler. Negative-control wells were treated with vehicle only (0.2% DMSO in axenic medium), and positive-control wells simulating total destruction of amoebae were seeded with amoeba lysate generated by 3 consecutive freeze-thaw cycles. Following 72 h of incubation, 30 µl of CellTiter Glo reagent (CTG; Promega) was added to each well. The luminescence was measured with a Promega GloMax-Multi+ plate reader at 2, 4, and 8 h after CTG addition. […] The B-score, representing a plate-based statistical approach for correcting row, column, and edge effects, was also calculated for each compound in the library (75).
As to `Clc1ccccc1CN1CCc2sccc2C1`, the % Inhibition (usually the change of the read-out against control, counted positive when it falls) is recorded as 30.2%.
The same measure for `CN(C)CCC[C@@]1(c2ccc(F)cc2)OCc2cc(C#N)ccc21` [131042-L5]: 29.1%; for `CO/N=C(/C(=O)NC1C(=O)N2C(C(=O)O)=C(C[N+]3(C)CCCC3)CSC12)c1csc(N)n1` (stereo not drawn): 21.4%.
The same measure for `Cc1cnc(C(=O)O)c[n+]1[O-]`: 0.14%; for `CC[C@H]1OC(=O)[C@H](C)[C@@H](O[C@H]2C[C@@](C)(OC)[C@@H](O)[C@H](C)O2)[C@H](C)[C@@H](O[C@@H]2O[C@H](C)C[C@H](N(C)C)[C@H]2O)[C@](C)(O)C[C@@H](C)C(=O)[C@H](C)[C@@H](O)[C@]1(C)O` [129937-L7]: 19.9%.
Next, `C=CCN1CC[C@]23c4c5ccc(O)c4OC2C(=O)CC[C@@]3(O)[C@H]1C5` (stereo partly drawn): 29.3%.
For the compound `CO[C@@H]1[C@@H](OC(N)=O)[C@@H](O)[C@H](Oc2ccc3c(O)c(NC(=O)c4ccc(O)c(CC=C(C)C)c4)c(=O)oc3c2C)OC1(C)C`, the “% Inhibition” value stood at 9.7%.
In the case of `CN(C)c1ccc(C(=C2C=CC(=[N+](C)C)C=C2)c2ccc(N(C)C)cc2)cc1`, the “% Inhibition” value amounted to 61.7%.
The same measure for `O=C(O)[C@H](CC(=O)N1C[C@H]2CCCC[C@H]2C1)Cc1ccccc1`: 22.1%; for `N=C(NCCCCCCNC(=N)NC(=N)Nc1ccc(Cl)cc1)NC(=N)Nc1ccc(Cl)cc1`: 63.6%; for `COc1ccc2cc([C@H](C)C(=O)O)ccc2c1` [130714-L6]: 22.7%.
In the case of `O=C(O)C1CSCN1` (stereo not drawn), the “% Inhibition” value is 29%.
The same measure for `NC(=O)C1(N2CCCCC2)CCN(CCCC(=O)c2ccc(F)cc2)CC1`: 18.8%.
The same measure for `Cc1nnc(SCC2=C(C(=O)O)N3C(=O)[C@@H](NC(=O)Cn4cnnn4)[C@H]3SC2)s1`: 10.9%; for `CC(=O)OCC(=O)[C@@]1(O)CCC2C3CCC4=CC(=O)CC[C@]4(C)C3[C@@H](O)C[C@@]21C` (stereo partly drawn): 33.3%.
The same measure for `CC(=O)Nc1ccc(C(=O)O)cc1`: -20%.
`CO[C@H]1O[C@@H]2O[C@@]3(C)CC[C@H]4[C@H](C)CC[C@@H]([C@H]1C)[C@@]24OO3`: the “% Inhibition” value worked out at 48.7%.
In the case of `Cc1ccc(S(=O)(=O)NC(=O)NN2CCCCCC2)cc1`, the “% Inhibition” value was 32%.
Next, `C[N+]1(C)[C@H]2CC(OC(=O)[C@H](CO)c3ccccc3)C[C@H]1C1OC12` (stereo partly drawn): 14.3%; `C#C[C@]1(OC(C)=O)CCC2C3CCC4=C/C(=N/O)CCC4C3CC[C@@]21CC` (stereo partly drawn): 19.6%.
Next, `C[C@]12CCC3c4ccc(O)cc4CCC3C1C[C@@H](O)[C@@H]2O` (stereo partly drawn): -15%; `CCCCCCCCCCCCCCCC[N+](C)(C)C`: 56.1%; `CC(=O)[C@@]1(O)CC[C@H]2[C@@H]3C[C@H](C)C4=CC(=O)C=C[C@]4(C)[C@@]3(F)[C@@H](O)C[C@@]21C`: 10.1%.
Next, `C[N+](C)(C)CCCCCCCCCC[N+](C)(C)C`: 25.7%; `C[C@]12CCC3c4ccc(O)cc4CCC3C1CCC2=O` (stereo partly drawn): -7.91%; `O=C(O)COC(=O)Cc1ccccc1Nc1c(Cl)cccc1Cl`: -10.4%.
Turning to `CCCCC[C@H](O)/C=C/[C@H]1[C@H](O)CC(=O)[C@@H]1CCCCCCC(=O)O` [285959-L6], the “% Inhibition” value is reported as -5.58%.
As for `CC[C@]1(O)C[C@H]2CN(CCc3c([nH]c4ccccc34)[C@@](C(=O)OC)(c3cc4c(cc3OC)N(C=O)[C@H]3[C@@](O)(C(=O)OC)[C@H](OC(C)=O)[C@]5(CC)C=CCN6CC[C@]43[C@@H]65)C2)C1`, the “% Inhibition” value was 9.62%.
The same measure for `C[C@H]1CN(C[C@H](Cc2ccccc2)C(=O)NCC(=O)O)CC[C@@]1(C)c1cccc(O)c1`: 13.2%.
The same measure for `COCc1c(C(C)C)nc(C(C)C)c(/C=C/[C@@H](O)C[C@@H](O)CC(=O)O)c1-c1ccc(F)cc1`: 66.1%.
Consider `COc1ccc2cc1Oc1ccc(cc1)C[C@H]1c3c(cc4c(c3Oc3cc5c(cc3OC)CCN(C)[C@@H]5C2)OCO4)CCN1C`, for which the “% Inhibition” value is listed as -18.5%.
With `C[N+](C)(C)CCCCCC[N+](C)(C)C`, the “% Inhibition” value is on record as 26%.
Regarding `O=C(O)CCC(=O)OC[C@@H](NC(=O)C(Cl)Cl)[C@H](O)c1ccc([N+](=O)[O-])cc1`, the “% Inhibition” value is recorded as -36.5%.
Next, `CNCCCC12CCC(c3ccccc31)c1ccccc12`: 15.2%; `CC[C@H](C)[C@@H]1NC(=O)[C@H](Cc2ccc(OC)cc2)NC(=O)CCCSC[C@@H](C(=O)N2CCC[C@H]2C(=O)N[C@@H](CC(C)C)C(=O)NCC(N)=O)NC(=O)[C@H](CC(N)=O)NC(=O)[C@H](CCC(N)=O)NC1=O` (Y(Me)IQNCPLG-NH2; linker N-5 via X1): 9.07%; `COc1ccccc1N1CCN(CCCNc2cc(=O)n(C)c(=O)n2C)CC1`: 37.2%.
Next, `C[N+]1(C)[C@@H]2C[C@@H](OC(=O)C(O)(c3cccs3)c3cccs3)C[C@H]1[C@@H]1O[C@@H]12`: 11.2%; `N=C(N)N`: 14.8%.
Next, `C1CCN2C[C@@H]3C[C@H](CN4CCCC[C@@H]34)[C@H]2C1`: -35.5%; `C[N+](C)(C)CCOC(N)=O`: -7.4%; `CCCc1nc(C(C)(C)O)c(C(=O)O)n1Cc1ccc(-c2ccccc2-c2nn[nH]n2)cc1`: 21.5%.
For the compound `CC1(C)O[C@]2(C)CC[C@H]1CC2`, the “% Inhibition” value is 17.9%.
The same measure for `C[C@]12CCC3c4ccc(OS(=O)(=O)O)cc4CCC3C1CCC2=O` (stereo partly drawn): -1.63%; for `c1ccc(-c2ccc(C(c3ccccc3)n3ccnc3)cc2)cc1` (stereo not drawn): 2.05%.
The same measure for `O=S(=O)(O)CCS`: 8.32%; for `Cc1cc(-c2ccc(/N=N/c3ccc4c(S(=O)(=O)O)cc(S(=O)(=O)O)c(N)c4c3O)c(C)c2)ccc1/N=N/c1ccc2c(S(=O)(=O)O)cc(S(=O)(=O)O)c(N)c2c1O`: 73.9%.
The same measure for `CCCCc1oc2ccccc2c1C(=O)c1cc(I)c(OCCN(CC)CC)c(I)c1`: 14.9%; for `Cc1ccc(-c2cc(C(F)(F)F)nn2-c2ccc(S(N)(=O)=O)cc2)cc1`: 20.5%; for `COC1O[C@@H]2O[C@@]3(C)CC[C@H]4[C@H](C)CC[C@@H]([C@H]1C)[C@@]24OO3` (stereo partly drawn): -11.8%.
As to `C=CC1=C(C(=O)O)N2C(=O)[C@@H](NC(=O)/C(=N\OCC(=O)O)c3csc(N)n3)[C@H]2SC1`, the “% Inhibition” value is 6.01%.
Next, `Cc1cc2nc3c(=O)[nH]c(=O)nc-3n(C[C@H](O)[C@H](O)[C@H](O)CO)c2cc1C`: 14.9%.
